# Screening data from PubChem.
# FMDV inh – High Throughput Screening for Foot and Mouth Disease Virus Antivirals; FMDV antiviral cell-based qHTS; Potency, µM (top dose mostly 57.9 µM), hits mostly inhibitors; 410,000 compounds, 1.2% hits; AID 1159524, 2015; calls by dose curve; tested in HEK293T cells; also: read-out not given here; nearly all actives have a fitted effect of over 45% in size
# Lassa entry inh – qHTS for Inhibitors of binding or entry into cells for Lassa Virus. Lassa virus pseudotype entry inhibition, cell reporter. Potency, µM (doses to about 37.9 µM), most hits filed as inhibitors. 300,000 compounds, 1.2% hits; calls by dose curve; tested in HEK293 cells; also: nearly all actives have a fitted effect of over 50% in size
# MARV entry inh – qHTS for inhibitors of binding or entry into cells for Marburg Virus. Marburg virus pseudotyped entry inhibition, cell reporter. Potency, µM (titrated, usually from 37.8 µM), usual class: inhibitors. 300,000 compounds, 1.8% hits; calls by dose curve; tested in HEK293 cells
# HCMV inh – qHTS Assay for inhibitors of the human cytomegalovirus (HCMV) | HFF cells, HCMV-luciferase reporter, 72 h; hits give low values | activity change, negative = inhibition, % at 57.5 µM | 410,000 compounds, 4.5% hits | AID 1259415, 2018; in the data active = activity change below about -60%; inconclusive = no clear call, values can overlap the other calls; inactive = above about -39%
#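 HFF cells seeded 16 h at 37C, treated with compounds, infected with luciferase-reporter HCMV at MOI 1 PFU/cell; luciferase read at 72 h post infection, normalized to buffer-only and Salinomycin controls.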
# Hits are given with their value; n = inactive; u = inconclusive; x = no result shown. Compounds with a hit are over-represented: about 6.2% of the library has one in this group of screens.
SMILES,FMDV inh,Lassa entry inh,MARV entry inh,HCMV inh
CCCCOc1ccc(/C=C/C(=O)NC2=Nc3ccccc3NC(C)=C2C(=O)OCC)cc1OC,n,n,6.3µM,n
Cc1[nH][nH]c(=O)c1C(c1ccc(-c2ccc(C(=O)O)cc2)o1)c1c(C)[nH][nH]c1=O,n,n,n,-61.8
CC(=O)c1c(C)oc2c1cc(NS(=O)(=O)c1ccc(Cl)c(C)c1)c1ccccc12,n,u,u,n
Cc1cccc2[nH]c3c(N4CCC5(CC4)OCCO5)ncnc3c12,39.8µM,n,u,n
O=C(CCN1CC2CCC(CC2)C1)c1cccs1,25µM,n,n,n
O=C(c1cccnc1)C1CCCN(Cc2ccc3c(c2)CN(C(=O)c2cnccn2)CCO3)C1 (stereo unspecified),n,x,x,x
Cc1c(C(=O)NCCCN2CCCC2=O)cnn1-c1ncc2c(n1)-c1ccccc1CC2,n,x,x,x
C#CCNC(=O)c1cc2cccnc2nc1N,x,x,x,n
Cc1nc2[nH]c(=S)[nH]c(=O)c2nc1C,n,n,n,n
Cc1ccc(S(=O)(=O)N2C[C@H]3n4c(=O)ccc(=O)n4C[C@H](OC(=O)Nc4cccs4)[C@@]3(O)C2)cc1,u,x,x,n
CCCCc1ncc(CN2CCC(CC3CCCCO3)(C(=O)OCC)CC2)[nH]1 (stereo unspecified),n,n,u,n
CCN(Cc1ccccc1)S(=O)(=O)c1cc(C(=O)NCC2CCCCC2)ccc1OC,n,u,u,-83
COc1cc(C=C2CCCC(=Cc3ccc(OCC4CO4)c(OC)c3)C2=O)ccc1OCC1CO1 (stereo unspecified),11µM,x,x,-68
CC(C)(CNC(=O)c1cnn(-c2nccc(-c3ccccc3F)n2)c1C1CC1)N1CCOCC1,n,x,x,x
O=C(CN1CCOCC1)Nc1nc(-c2ccccc2)cs1,n,u,n,n
Cn1nc(C(F)(F)F)cc1Oc1ncc(C(F)(F)F)cc1Cl,n,n,n,-62
CC(=O)Nc1ccc(SCC(=O)c2cc(C)n(Cc3cccs3)c2C)cc1,22µM,u,u,-77
CNS(=O)(=O)c1cn(CC(=O)Nc2cccc(OC)c2)cc1S(=O)(=O)NC,n,n,x,n
O=C(CSc1nc2c([nH]c3ccccc32)c(=O)n1-c1ccccc1)Nc1ccccc1F,n,n,x,n
CC(=O)OC1C[C@@]2(C)C(c3ccoc3)C[C@H]3O[C@@]32[C@@]2(C)C(=O)C(O)=C3C(C)(C)C(=O)C=C[C@]3(C)C12 (stereo partly specified),7.94µM,x,x,x
Cc1ccc(-n2nnnc2Sc2nc([N+](=O)[O-])nn2C)cc1C,n,n,n,n
Cc1ccc(NCc2cccn2-c2nnc(N3CCC(C(=O)NCCC(C)C)CC3)s2)cc1,u,x,n,-67
CCCC(=O)N(Cc1cc(=O)[nH]c2ccccc12)c1ccccc1C,n,u,u,-73
COc1ccc(N/C(C)=C2/C(=O)C(=O)N(CCO)C2c2ccc(Br)cc2)cc1 (stereo unspecified),n,n,n,-96
CCN(CC)c1ccc(NC(=O)CN2C(=O)c3cccnc3Sc3ccccc32)c(C)c1,n,n,x,n
SMILES,FMDV inh,Lassa entry inh,MARV entry inh,HCMV inh
CCn1nnc2cc(C(=O)Nc3ccc(C)c(Cl)c3)ccc21,n,n,x,n
CCn1c(=O)cc(OCC(=O)N2CCCC2)c2ccccc21,n,x,x,n
CCOc1cc(/C=C2\C(=O)N(CCc3ccc(OC)c(OC)c3)C(C)=C2C(=O)OC)ccc1O,20µM,n,n,n
Cc1c(C(=O)N2CCN(C)CC2)sc2ncnc(NCC3(c4ccccc4)CCOCC3)c12,n,x,x,x
CC(C)c1ccc(CN2CCN(C(=O)CSc3nnnn3C3CC3)CC2)cc1,u,x,x,-90
CCOC(=O)C1=CCN(S(C)(=O)=O)C1c1ccc(Cl)cc1 (stereo unspecified),x,x,x,n
O=C(NCc1ccco1)c1ccc(Cn2c(=O)c3sccc3n(Cc3cccc(F)c3)c2=O)cc1,n,x,n,-60.9
CCN(CC)c1ccc(S(=O)(=O)N(CC)CC)cc1NC(=O)C1CCCC1,n,7.9µM,u,n
Cc1cccc(NC(=O)CSc2nnc(CNC(=O)c3ccc(S(=O)(=O)N(C)C)cc3)n2-c2ccccc2)c1,n,u,u,n
CN(C)c1ccc(/C=N/Nc2nc3ccccc3o2)cc1,u,5.6µM,u,n
c1ccc(N2CCN(Cc3ccnc4ccccc34)CC2)cc1,n,n,u,-83.0
COc1ccccc1-c1nnc(NC(=O)c2ccc(S(=O)(=O)N(C)C)cc2)o1,n,n,n,n
COC(=O)c1[nH]c2ccccc2c1NC(=O)/C=C/c1ccc2c(c1)OCO2,n,n,n,n
CC1(C)O[C@H]2[C@@H](O1)[C@@H](C(=O)Nc1cc(F)ccc1F)O[C@@H]1OC(C)(C)O[C@@H]12,n,n,n,-89
C=C(C)COc1ccc(-c2n[nH]c(C)c2-c2ccc(OC)cc2)c(O)c1,25.1µM,u,u,-106.2
COc1ccccc1CNC(=O)c1cc(C)nc2ccccc12,n,n,n,n
OC1CCCN(Cc2cn(Cc3ccccc3)nc2-c2cc3ccccc3o2)C1 (stereo unspecified),n,n,26µM,n
CCn1nnnc1NCc1ccc(OCc2ccc(F)cc2Cl)c(OC)c1,n,u,10µM,n
C[C@H]1[C@@H](NC(=O)Nc2ccc(C#N)cc2)CC[C@@]23CCCN2C(=O)CCC[C@@H]13,x,x,x,n
Cc1ccc(S(=O)(=O)CC(O)COc2ccc(C#N)cc2)cc1 (stereo unspecified),n,n,n,-70
Nc1nnc(SCC(=O)NNC(=O)c2ccc(Cl)cc2)s1,n,x,x,-73
COC(=O)c1ccc(/C=C/C(=O)c2ccc(OC)c(OC)c2)cc1,n,n,n,x
Cc1ccc(-c2nc3c4ccccc4ccn3c2Cc2cccc(F)c2)cc1,x,x,x,n
CCOC(=O)c1ccc(N2C(=O)c3n[nH]c(C)c3C2c2cccnc2)cc1 (stereo unspecified),n,n,n,n
CCCCCc1ccc(-c2cn(CCc3c[nH]c4ccccc34)nn2)cc1,n,x,x,-60.8
SMILES,FMDV inh,Lassa entry inh,MARV entry inh,HCMV inh
O=C(CCCc1nc(-c2ccccc2Cl)no1)NC1CCCC1,u,x,x,-73.7
Cc1cccc(/C=C/c2nc3ccccc3c(=O)n2Cc2ccccc2)c1,u,u,u,-83.1
Cc1ccc(-c2nn3c(C)nnc3c3ccccc23)cc1S(=O)(=O)NCC(C)O (stereo unspecified),n,n,x,n
O=C(Nc1cc(Cl)ccc1N1CCOCC1)c1ccc(N2CCCCC2)c([N+](=O)[O-])c1,n,n,n,n
Cc1ccc(C[n+]2cc(-c3ccc(Cl)cc3)n3c2CCC3)cc1,n,u,u,-61
CCCCCCN1C[C@H](n2cc(-c3ccc(F)cc3)nn2)[C@@H](O)C[C@@H]1c1ccc(OC)cc1,n,x,x,n
CC(C)c1ccc(OCc2cccc(C(=O)N/N=C/c3cccnc3)c2)cc1,n,u,1.4µM,n
O=[N+]([O-])c1ccc(NC(=S)NCCc2ccc(F)cc2)cc1,n,u,u,-98
CC(=O)Nc1cc(-c2ccc(C(=O)NC3CC3)cc2)cn2c(-c3cccc(C(C)=O)c3)cnc12,u,x,x,n
COc1ccc2cc3c(N)nn(C(=O)c4cccc([N+](=O)[O-])c4)c3nc2c1,n,u,u,-85.5
Cc1cccc(C)c1N1C(=O)c2cccc([N+](=O)[O-])c2C1=O,n,n,n,-62.7
O=C(Nc1ccc(C(=O)N2CCOCC2)cc1)c1cc(-c2cccnc2)nc2ccc(Cl)cc12,u,u,n,-69
COc1ccc(OC)c(NC(=O)C2(C)CCN2Cc2ccccc2Cl)c1 (stereo unspecified),n,x,x,n
